# Source: PubChem BioAssay (University of Pittsburgh Molecular Library Screening Center)
# Only a selection was taken, and hits are over-represented in it overall.
# HIV RNase H inh-1 = inhibitors of HIV-1 reverse transcriptase RNase H. RT-RNase H RNA/DNA duplex cleavage, fluorescence. inhibition, % at 10 µM. 1.9% of 65,000 active; in the data active = inhibition above about 50%
# HIV RNase H inh-2 = confirmation of HIV-1 reverse transcriptase RNase H inhibitors; shares compounds with HIV RNase H inh-1; Recombinant RT RNase H, fluorescent RNA/DNA duplex cleavage; inhibition, % at 10 µM; 39% of 1,000 active; in the data active = inhibition above about 48%; inconclusive = no clear call, values can overlap the other calls
# A number is an active result; i = inactive; ? = inconclusive.
SMILES,HIV RNase H inh-1,others
c1csc(-c2nn3c(C4COc5ccccc5O4)nnc3s2)c1 (configuration not stated),91,HIV RNase H inh-2=62
COc1cccc(NC(=O)Cn2c(SCC(=O)N3CCOCC3)nc3ccccc32)c1,i,
O=C1CCCC(O)=C1C(C#Cc1ccccc1)C1=C(O)CCCC1=O,83,HIV RNase H inh-2=78
O=C(NC1CCS(=O)(=O)C1)c1c(NC(=O)C2COc3ccccc3O2)sc2c1CCCC2 (configuration not stated),54,HIV RNase H inh-2=70
COc1cccc(-c2nc(CS(=O)(=O)CC(=O)NCCCN3CCc4ccccc4C3)c(C)o2)c1,i,
COc1ccc(-c2nc3n(n2)C(c2ccccc2Cl)C(C(N)=O)=C(C)N3)cc1 (configuration not stated),i,
Cc1ccc(NC(=O)CSC2=C(C#N)C(c3ccco3)C3=C(CCCC3=O)N2)cc1 (configuration not stated),i,
CCn1c(SCC(=O)Nc2nccs2)nnc1-c1cc2cccc(OC)c2o1,i,
CC(C)CNC(=O)c1c(N)n(/N=C/c2ccccn2)c2nc3ccccc3nc12,61,HIV RNase H inh-2=63
Cc1cc(C(=O)O)c(CCCN)s1,i,
Cn1cc(Br)c(C(=O)NC2CCCCC2)n1,i,
CCOC(=O)c1c(N)sn(-c2ccccc2C)c1=S,92,HIV RNase H inh-2=71
C#CCSC1=C(C#N)C(c2cccs2)C(C(=O)OCC)=C(C)N1 (configuration not stated),i,
CN1CCN(c2c3c(c(C#N)c4nc5ccccc5n24)CCCC3)CC1,i,
CC(C)N(C(=O)COc1ccc(Br)cc1Cl)C(C)C,i,
Cc1ccc(-c2nn3c(C)nnc3s2)cc1NC(=O)c1ccc(Br)o1,i,
O=C(CN(c1ccc(F)cc1)S(=O)(=O)c1ccc2c(c1)OCCO2)N1CCOCC1,i,
O=C(/C=N/O)NCCCn1ccnc1,i,
COc1cc(C2C(C#N)=C(N)Oc3cc(N(C)C)ccc32)cc2c1OCO2 (configuration not stated),i,
COc1ccccc1NC(=O)N1CCN(c2ncccn2)CC1,i,
CCOCCn1c(=O)c2c(nc3n2CCN3c2ccc(CC)cc2)n(C)c1=O,i,
CSc1ccccc1NC(=O)c1cccnc1,i,
Nc1ccc(CN2CCN(c3ccc4ccccc4n3)CC2)cc1,i,
CCCn1c(=O)c(C(=O)NCc2ccncc2)c(O)c2ccccc21,i,
CCOC(=O)c1sc2nc3c(cc2c1N)COC(C)(C)C3,i,
SMILES,HIV RNase H inh-1,others
O=C1C2C3CCCC3=C3CCCC3C2C(=O)N1c1ccccc1 (configuration not stated),i,
O=C(Nc1ccccc1C(=O)N1CCCC1)c1cccc(S(=O)(=O)N2CCCCC2)c1,i,
Cc1cc2nn(-c3ccccc3)nc2cc1NC(=O)c1cccs1,i,
COc1cccc(-c2nnc(NC(=O)c3cccc(F)c3)o2)c1,i,
CCc1nnc(NC(=O)c2ccc(S(=O)(=O)N(CCOC)CCOC)cc2)o1,i,
O=C(NCc1ccc2c(c1)OCO2)c1nnc(Cc2ccc(Cl)cc2)o1,i,
O=C(c1cc2c(=O)oc3ccccc3c2s1)N1CCN(c2ccccn2)CC1,i,
CCOC(=O)C1=C(C)NC(SCC(=O)OC)=C(C#N)C1c1ccc(C(=O)OC)cc1 (configuration not stated),80.4,HIV RNase H inh-2=i
COC(=O)CSc1ncnc2c1sc1nc(-c3ccco3)c3c(c12)CC(C)(C)OC3,60,HIV RNase H inh-2=i
Cc1cc(C(=O)CSc2n[nH]c(N)n2)c(C)n1-c1cc(F)ccc1F,i,
COc1cccc(C(c2sc3nc(C)nn3c2O)N2CCc3ccccc3C2)c1 (configuration not stated),81,HIV RNase H inh-2=i
Fc1ccccc1CSc1nc2ncccc2[nH]1,87.6,HIV RNase H inh-2=60.4
Cc1ccc2c(C)nc(NC3=NCN(CCc4ccccc4)CN3)nc2c1,i,
O=C(NC1CCCC1)c1sc(=S)n2c1[nH]c(=O)c1ccccc12,i,
O=C1C(=O)N(CCCN2CCOCC2)C(c2ccccn2)/C1=C(\O)c1ccc2c(c1)OCCO2 (configuration not stated),i,
Cc1ccc(S(=O)(=O)NC(CC(=O)O)c2ccccc2)cc1 (configuration not stated),i,
CCCCC(CC)Cn1c2nc3ccccc3nc2c2c(=N)oc(C)nc21 (configuration not stated),68,HIV RNase H inh-2=65
COc1ccc(-c2nc(N3CCOCC3)nc3nn4c(C)c(CCC(=O)O)c(C)nc4c23)cc1,i,
Cc1nc(-c2ccccc2)sc1C(N)=O,i,
O=C(CSc1nnc(COc2ccc(Cl)cc2)o1)N1CCN(c2ccccc2)CC1,i,
CN(C)CCNC(=O)C12CC3(C)CC(C)(CC(C)(C3)C1)C2,i,
CS(=O)CSc1nc2c(cc1C#N)CCCC2 (configuration not stated),i,
O=S(=O)(c1ccc2ccccc2c1)N1CCCCC1,i,
Nc1c(S(=O)(=O)c2ccccc2)c2nc3ccccc3nc2n1/N=C/c1ccco1,i,
O=C(CSc1nnc2sc3ccccc3n12)c1ccco1,i,
SMILES,HIV RNase H inh-1,others
O=C1NC(c2ccccn2)Nc2sc3c(c21)CCC3 (configuration not stated),i,
CN(C)S(=O)(=O)c1ccc(/C(O)=C2/C(=O)C(=O)N(CCN3CCCCC3)C2c2cccnc2)cc1 (configuration not stated),i,
COCc1cc(C)c(C#N)c(=S)[nH]1,i,
O=C(Nc1ccccc1C(F)(F)F)c1cc(S(=O)(=O)N2CCOCC2)ccc1F,i,
Cc1cc(C(F)(F)F)nc(SCC(=O)NC2=NC(=O)C(C)S2)n1 (configuration not stated),60,HIV RNase H inh-2=?
Cc1ccccc1NC(=O)c1c(O)c2cccc3c2n(c1=O)CC3,52,HIV RNase H inh-2=97
CC(C)CNC(=O)CN(C1CCCCC1)S(=O)(=O)c1ccccc1,i,
Cc1nn2c(-c3cccc(NC(=O)CSc4nc5ccccc5o4)c3)nnc2c2ccccc12,89,HIV RNase H inh-2=66
OC1CN=C2C=CC=CN2C1 (configuration not stated),i,
N#Cc1c(N)[nH]c(=S)c(C#N)c1-c1ccccc1,82,HIV RNase H inh-2=i
CCCCNC(=O)CC1Nc2ccccc2NC1=O (configuration not stated),i,
COc1ccc(CNc2nc3c(c(C(F)(F)F)n2)CCCCC3)cc1,i,
O=C(NCc1ccco1)c1nn(-c2ccccc2)c(=O)c2ccccc12,i,
Cc1cc(N=Cc2c(O)n(-c3ccc4c(c3)OCO4)c(=O)c3ccccc23)ccn1,i,
O=S(=O)(c1cccc2c(S(=O)(=O)N3CCCC3)cccc12)N1CCCC1,i,
C/C(=N\O)C(=O)NCCN1CCCCC1,i,
Nc1c(C(=O)NC2CCCCC2)c2nc3ccccc3nc2n1/N=C/c1ccco1,i,
CCC(C(=O)NC1CCCCC1)N(CC1CCCO1)C(=O)CNS(=O)(=O)c1ccc(OC)cc1 (configuration not stated),i,
CC1CCCCN1Cc1nc2c(c(=O)n(C)c(=O)n2C)n1Cc1cccc2ccccc12 (configuration not stated),i,
CC(NC(=O)Nc1ccc(F)cc1F)c1ccncc1 (configuration not stated),i,
Cc1c(NS(=O)(=O)c2ccccc2)cc(Cl)c(O)c1C,74.0,HIV RNase H inh-2=i
